{"source": "PubChem BioAssay (Tox21)", "note": "Inconclusive results are not listed. A number with no mark means an inactive call. Activity calls are given as the source filed them. Calls come from the whole dose curve. % is set by controls: 0 for no effect and ±100 for the full control effect; potency is the fitted concentration of half-maximal effect."}
{"assay": "Nuclear factor erythroid 2-related factor 2/antioxidant responsive element (Nrf2/ARE) small molecule agonists: luciferase reporter gene qHTS assay in human keratinocytes (AID 1919969); note: nearly all actives have a fitted effect of over 35% in size", "details": "KeratinoSens HaCaT ARE-luciferase, luminescence, 24 h; series mostly up to 92.4 µM; activity, positive = activation: at the top concentration", "from_the_text": "National Center for Advancing Translational Sciences [NCATS]\nDivision of Preclinical Innovation [DPI]\nU.S. Environmental Protection Agency [EPA]\nNational Institutes of Environmental Health Sciences [NIEHS]\nNational Toxicology Program [NTP]\nU.S. Food and Drug Administration [FDA]\nOxidative stress has been implicated in the pathogenesis of a variety of diseases ranging from cancer to neurodegeneration. The antioxidant response element (ARE) signaling pathway plays an important role in the amelioration of oxidative stress. The KeratinoSens (Givaudan, Switzerland) is an in vitro test method which quantifies luciferase induction as a measure of activation of Keap1-Nrf2-antioxidationt/electrophile response element (ARE) dependant pathway in HaCaT human keratinocytes stably transfected with a selectable plasmid. The KeratinoSens assay is a cell-based assay with a reporter cell line to detect potential skin sensitizers by their ability to induce the Nrf2/ARE-response. The activation of the report gene under culture conditions can be detected by ONE-Glo Luciferase Assay System (Promega, Madison, WI). This cell line has been used to screen the Tox21 10K compound library to identify agonists that induce oxidative stress. The cytotoxicity of the Tox21 compound library against the KS-ARE cell line was tested in parallel by measuring the cell viability using CellTiter- Fluor assay system (Promega, Madison, WI) in the same wells.\nHaCaT derived cell line KeratinoSens were dispensed at 1,500 cells/5uL/well in 1536-well white wall/solid bottom plates using a Multidrop Combi (ThermoFisher Scientific, Waltham, MA) dispenser. After the assay plates were incubated at 37 C/5% CO2 for 5 h, 23 nL of compounds dissolved in DMSO, positive controls or DMSO only was transferred to the assay plate by a pintool workstation (Kalypsys, San Diego, CA). The plates were incubated at 37 C/5% CO2 for 23 h, followed by addition of 1uL/well of CellTiter-Fluor reagent into the assay plates using a Flying Reagent Dispenser (Aurora Discovery, San Diego, CA) for cell viability readout that measures cytotoxicity. After 1 h incubation at 37 C/5% CO2 the fluorescence intensity was measured using a ViewLux (PerkinElmer, Shelton, CT) plate reader. Then 4uL/well of One-Glo were added using a Flying Reagent Dispenser. After the plates were incubated at room temperature for 30 min, the luminescence intensity in the assay plates was measured using ViewLux plate reader."}
{"smiles": "O=Cc1cc2ccccc2o1", "activity, positive = activation": "-17.3%"}
{"smiles": "CC/C=C/CCO", "activity, positive = activation": "-2.19%"}
{"smiles": "CC(=O)Nc1ccc(C)cc1", "activity, positive = activation": "1.16%"}
{"smiles": "Nc1cccc(N)n1", "Potency": "inactive"}
{"smiles": "NC(=O)Nc1ccc(Cl)cc1", "activity, positive = activation": "-0.359%"}
{"smiles": "CC(C)Nc1ccccc1", "activity, positive = activation": "-3.02%"}
{"smiles": "CCCCCCCCS", "activity, positive = activation": "0.327%"}
{"smiles": "Cc1ccccc1S(N)(=O)=O", "activity, positive = activation": "-9.03%"}
{"smiles": "Cc1occc1S", "Potency": "68.6 µM (active)"}
{"smiles": "CCCCC(CC)COC(=O)CC(C(=O)OCC(CC)CCCC)S(=O)(=O)O", "note": "(stereo not given)", "Potency": "inactive"}
{"smiles": "CC1(C)C(O)C(C)(C)C1O", "note": "(stereo not given)", "activity, positive = activation": "-6.41%"}
{"smiles": "O=C(O)c1ccc(OCCN2CCCCC2)cc1", "activity, positive = activation": "-1.68% [at 42.5 µM]"}
{"smiles": "O=C(O)[C@@H]1[C@H]2C[C@H]3c4[nH]c5ccccc5c4CCN3C[C@@H]2CC[C@@H]1O", "activity, positive = activation": "1.77% [at 42.5 µM]"}
{"smiles": "CC(C)(Oc1ccc(CCNC(=O)c2ccc(Cl)cc2)cc1)C(=O)O", "Potency": "inactive"}
{"smiles": "Cc1nc(-c2ccc3c(c2)CCN(CCC2CCC(NC(=O)/C=C/c4ccc(F)cc4)CC2)CC3)no1", "note": "(stereo not given)", "activity, positive = activation": "18.2% [at 42.5 µM]"}
{"smiles": "Cc1c(C(=O)c2c[nH]n(C)c2=O)ccc(S(C)(=O)=O)c1C1=NOCC1", "activity, positive = activation": "-7.86% [at 42.5 µM]"}
{"smiles": "NS(=O)(=O)c1cc2c(cc1C(F)(F)F)NC(Cc1ccccc1)NS2(=O)=O", "note": "(stereo not given)", "activity, positive = activation": "-2.24% [at 42.5 µM]"}
{"smiles": "CC1=C(O)C(=O)OC1C", "note": "(stereo not given)", "activity, positive = activation": "4.3%"}
{"smiles": "Cc1ccc(C=O)cc1", "activity, positive = activation": "2.22% [at 42.5 µM]"}
{"smiles": "NC(=O)c1cccc([N+](=O)[O-])c1", "activity, positive = activation": "-3.84%"}
{"smiles": "CCOC(=O)CN", "activity, positive = activation": "-5.78%"}
{"smiles": "CC(C)c1cccc(C(C)C)c1N", "activity, positive = activation": "6.42%"}
{"smiles": "O=Cc1ccc(Cl)cc1", "activity, positive = activation": "-0.981%"}
{"smiles": "O=S(=O)(O)CCCN1CCOCC1", "activity, positive = activation": "-5.01%"}
{"smiles": "CN1C(CCl)Nc2cc(Cl)c(S(N)(=O)=O)cc2S1(=O)=O", "note": "(stereo not given)", "activity, positive = activation": "2.69% [at 42.5 µM]"}
{"smiles": "c1ccsc1", "activity, positive = activation": "-4.53%"}
{"smiles": "CCCC(=O)C(C)=O", "activity, positive = activation": "-9.77%"}
{"smiles": "CCCCCCOC(=O)c1ccccc1O", "activity, positive = activation": "-0.0085%"}
{"smiles": "FC(F)(F)/C(=N\\OCC1OCCO1)c1ccc(Cl)cc1", "activity, positive = activation": "0.595%"}
{"smiles": "CCO/C([O-])=N/c1c[n+](N2CCOCC2)no1", "activity, positive = activation": "1.88% [at 42.5 µM]"}
{"smiles": "Clc1nc2ccccc2s1", "activity, positive = activation": "-7.62%"}
{"smiles": "CCC(CO)CO", "activity, positive = activation": "-7.28%"}
{"smiles": "CCOC(=O)OC(=O)OCC", "activity, positive = activation": "-5.56%"}
{"smiles": "Nc1cc(C(Cl)=C(Cl)Cl)c(S(N)(=O)=O)cc1S(N)(=O)=O", "activity, positive = activation": "2.14% [at 42.5 µM]"}
{"smiles": "O=Nc1ccc(NO)cc1", "Potency": "63.6 µM (active)"}
{"smiles": "CN1C(=O)CC(C)(c2ccccc2)C1=O", "note": "(stereo not given)", "activity, positive = activation": "0.18% [at 42.5 µM]"}
{"smiles": "CC(C)(O)C(=O)O", "activity, positive = activation": "-5.01%"}
{"smiles": "CC(=O)SC[C@@H](C)C(=O)N1CCC[C@H]1C(=O)N[C@@H](Cc1ccccc1)C(=O)O", "activity, positive = activation": "-0.0405% [at 42.5 µM]"}
{"smiles": "OCC(O)CN1CCN(c2ccccc2)CC1", "note": "(stereo not given)", "activity, positive = activation": "-1.11% [at 42.5 µM]"}
{"smiles": "O=S(=O)(O)c1ccc(N=Nc2c(O)ccc3cc(S(=O)(=O)O)ccc23)cc1", "Potency": "inactive"}
